Assay outcomes as filed in PubChem BioAssay.
rTrxR1 inhibitor = inhibitors of rat thioredoxin reductase 1 | recombinant rTrxR1, NADPH fluorescence consumption, selenite substrate | Potency, µM (doses to about 114 µM), without a hit: at the top dose activity change, negative = inhibition, hits mostly inhibitors | 390,000 compounds, 1% hits; further: potency means the concentration at half of the fitted maximal effect; nearly all actives have a fitted effect of over 65% in size
Target sequence (O89049 whole entry, looked up): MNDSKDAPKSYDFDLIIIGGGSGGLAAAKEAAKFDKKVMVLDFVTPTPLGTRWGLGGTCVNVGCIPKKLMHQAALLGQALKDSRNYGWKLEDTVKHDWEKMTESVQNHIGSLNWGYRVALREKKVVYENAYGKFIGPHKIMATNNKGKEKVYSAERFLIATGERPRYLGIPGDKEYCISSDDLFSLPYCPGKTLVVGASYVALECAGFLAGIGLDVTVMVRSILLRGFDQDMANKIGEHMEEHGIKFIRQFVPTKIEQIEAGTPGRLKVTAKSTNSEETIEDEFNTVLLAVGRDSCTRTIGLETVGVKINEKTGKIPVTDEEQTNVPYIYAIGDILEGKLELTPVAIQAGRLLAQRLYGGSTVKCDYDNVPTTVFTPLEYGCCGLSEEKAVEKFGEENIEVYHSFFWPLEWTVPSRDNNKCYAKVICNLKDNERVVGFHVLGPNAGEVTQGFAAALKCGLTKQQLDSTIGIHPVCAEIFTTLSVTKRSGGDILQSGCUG
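Rat TrxR1 (90 nM in the dispensed reagent) was pre-reduced with 400 uM NADPH for 5 min at room temperature, then incubated with compound for 15 min. After 400 uM selenite was added, NADPH fluorescence (Ex 340/Em 450 nm) was followed for 8 min.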
GCN5L2 inh = GCN5L2 (KAT2A) acetyltransferase inhibition; 390,000 compounds, 0.21% hits; AID 504327; GCN5L2 HAT assay, ThioGlo1 CoA-SH fluorescence; Q92830; Potency, µM (top dose mostly 58.9 µM), for the others: top-dose activity change, negative = inhibition, hits mostly inhibitors; further: potency means the concentration at half of the fitted maximal effect
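Free CoA generated was detected with ThioGlo1 (50uM) fluorescence at Ex340nm/Em540nm, read immediately and after 20 min at room temperature. Enzyme, 20 nM in HEPES pH 7.5 buffer, saw compounds 15 min before adding 75uM H3(1-25) peptide and 70uM acetyl-CoA.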
TrxR1 substrate = is turned over as a substrate by rat TrxR1; O89049; purified TrxR1 substrate turnover, NADPH consumption readout; Potency, µM (top dose mostly 114 µM), inactives show at the highest dose activity change, negative = substrate turnover; 390,000 compounds, 0.01% hits; AID 588456; further: potency means the concentration at half of the fitted maximal effect; nearly all actives have a fitted effect of over 50% in size
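Rat TrxR1, dispensed at 90 nM, was prereduced with 400 uM NADPH (final) for 5 min at ~22 deg C, then incubated with compound 15 min before 400 uM selenite. A first-read NADPH fluorescence drop versus no-compound background flagged substrates.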
Pin1 inhibitor = blocks the human prolyl isomerase Pin1. Q13526. Pin1 FP peptide displacement, HiFluor488, 10 min. Potency, µM (top dose mostly 115 µM), without a hit: at the highest dose activity, negative = inhibition, actives largely listed as inhibitors. 390,000 compounds, 0.009% hits; active means well fitted inhibition curve with a large enough effect in the polarisation, with a control signal flat, not every such curve was filed as active; inconclusive means small, poorly fitted or top-dose-only effect, or effect the other way, or a change in a side signal; inactive means no such curve, though single readings can be large or run the other way; the % refers to the polarisation; further: potency means the concentration at half of the fitted maximal effect
Target sequence (Q13526 whole entry, looked up): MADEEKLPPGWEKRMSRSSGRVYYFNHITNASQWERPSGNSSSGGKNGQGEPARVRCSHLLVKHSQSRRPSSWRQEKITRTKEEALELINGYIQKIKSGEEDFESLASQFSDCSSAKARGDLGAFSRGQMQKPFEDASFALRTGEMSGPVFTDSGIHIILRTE
GALK inh = blocks human galactokinase activity. P51570. Purified GALK, Kinase-Glo residual ATP luminescence. Potency, µM (series often up to 57.5 µM), for the others: at the highest dose activity change, negative = inhibition, actives largely listed as inhibitors. 270,000 compounds, 0.007% hits; further: potency means the concentration at half of the fitted maximal effect
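Galactose (100 uM) and ATP (35 uM) were turned over by 5 nM GALK for 1 h at RT. Kinase-Glo Plus then converted the remaining ATP into a luminescent signal.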
Giardia kill = kills Giardia lamblia; Giardia lamblia trophozoite viability; AID 540267; activity change, % at 7.66 µM, hits read low; 340,000 compounds, 0.15% hits; in the data active means activity change below about -80%; inconclusive means between about -30% and that limit;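 further: parasites exposed to compound for two days anaerobically before the ATP read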
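Viability, read as ATP luminescence: trophozoites at 100 cells/well, compound added, 48 hrs anaerobic at 37 deg C, then 15-30 min room-temperature development before reading.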
* marks the source's active call; other numbers are inactive results; ? = inconclusive; / = no result given; ! = not active in a repeat; [ ] = another dose, or the depositor's remark. Hits are enriched below; roughly 1.3% of the tested compounds scored in any of these assays. Unless noted, the call rests on the fitted dose curve; in most records, active means well fitted curve in the direction sought with a large enough effect; inconclusive means small, poorly fitted or top-dose-only effect, or another doubt; inactive means no such curve, though single readings can be large; an effect the other way counts as inactive or inconclusive. On the % scale 0 is the no-effect control and ±100 the full control effect.

SMILES	rTrxR1 inhibitor	GCN5L2 inh	TrxR1 substrate	Pin1 inhibitor	GALK inh	Giardia kill
Cc1ccc(OCC(=O)Nn2cnnc2)c(Br)c1	7%	0%	-7%	0%	0%	5
Cc1cc(C)cc(NC(=O)Cc2ccc(NC3=NC4CS(=O)(=O)CC4S3)cc2)c1 (stereo not given)	3%[57.1 µM]	?	2%[57.1 µM]	?	/	16
O=C(c1ccc(Nc2nc3ccccc3n3nnnc23)cc1)N1CCN(c2cccc(C(F)(F)F)c2)CC1	71µM*	-16%	25%	-2%	/	/
COC(=O)N1C(=O)[C@](c2ccsc2)(C(C)C)N1C(=O)OC	25µM*	3%	5%	2%	/	5
CC(C)(C)OC(=O)Cc1nnc(C(C(=O)OCc2ccccc2)c2ccccc2)o1 (stereo not given)	/	/	/	3%	/	/
COc1ccc(C(C)=O)cc1COC(=O)c1cc(C)oc1C	10µM*	-3%	-4%	4%	5%	31
CCOC(=O)C1=C(C)N(c2ccc(C)cc2)C(=O)/C1=C\c1ccc(O)c(OC)c1	18µM*	?	4%	-2%	-1%	10
O=C(O)c1c(Cl)c(Cl)c(Cl)c(Cl)c1-c1c2cc(I)c(=O)c(I)c-2oc2c(I)c(O)c(I)cc12	/	2µM*	/	/	/	/
O=C(O)C1CCN(C(=O)c2ccccc2Cl)CC1	21%[57.1 µM]	1%	4%[57.1 µM]	-8%	-2%	-7
[O-]/[N+](=C\c1ccncc1)c1ccc(Br)cc1	35µM*	-11%	-5%	-1%	/	-18
CCCCOc1ccc(C(O)(CCN2CCOCC2)c2ccccc2)cc1 (stereo not given)	40µM*	-4%	-5%	1%	-1%	-13
COc1ccc(Oc2nc3c(c(=O)n(C)c(=O)n3C)n2Cc2ccc(Cl)cc2Cl)cc1	5%[57.1 µM]	-1%	-5%[57.1 µM]	0%	/	/
CC(OC(=O)c1ccc([N+](=O)[O-])s1)C(=O)NC1CCCCC1C (stereo not given)	2%	-5%	0%	7%	/	-86*
COC(=O)c1sc2nc(C)cc(C)c2c1N	-22%	-30%	62%	-3%	1%	13
COc1ccc(-c2ccc3ncnc(NCCc4cnc[nH]4)c3c2)cc1OC	/	/	/	3%	/	/
O=C1NC(=O)C(Cc2cccc(Oc3ccccc3)c2)S1 (stereo not given)	8%	-6%	0%	5%	-2%	-26
COc1cc2cc(CN(Cc3nnnn3Cc3ccco3)C3CCCCC3)c(=O)[nH]c2cc1OC	11µM*	-21%	24%	?	1%	5
O=c1ccc2cc(O)c(O)cc2o1	51%	-22%	332%	-10%	/	-4
CCn1c(=O)[nH]c2ccccc2c1=O	5%[57.1 µM]	-1%	9%[57.1 µM]	6%	/	-16
COC(=O)C1=NN(C(=O)c2ccc(Cl)cc2)C(O)(c2ccccc2)C1 (stereo not given)	-10%	1.4µM*	4%	1%	3%	-7
COc1ccc(C(C2C(=O)CC(C)(C)CC2=O)C2C(=O)CC(C)(C)CC2=O)cc1COCC(F)(F)F	7.9µM*	-1%	4%	6%	0%	-10
O=C1NN(c2ccccc2)C(=O)/C1=C\c1cccc(OC(=O)c2cccs2)c1	?	-16%	-9%[57.1 µM]	/	-7%	-10
O=c1c(Cl)c(Cl)cnn1-c1ccccc1	14µM*	16%	5%	-6%	-2%	8
COc1ccc(C(=O)CSc2ccc(-c3ccco3)nn2)cc1	?	34%	-8%	5%	-3%	23
Cc1ccc(N2C(=O)CC(Sc3ccccc3C(=O)O)C2=O)cc1 (stereo not given)	?	1%	-6%	-12%	-1%	-17
SMILES	rTrxR1 inhibitor	GCN5L2 inh	TrxR1 substrate	Pin1 inhibitor	GALK inh	Giardia kill
CCCCc1ccc(NC(=O)CSc2nc(=O)[nH]c3c2CCCC3)cc1	0%[57.1 µM]	-28%	-5%[57.1 µM]	3%	/	/
Cc1c(NC(=O)OCCNC(=O)Nc2ccccc2)sc(=S)n1C	-9%[57.1 µM]	-16%	7%[57.1 µM]	-4%	-4%	-3
Cc1ccc(/C=C/C(=O)NCCc2ccccc2)o1	14µM*	-4%	5%	4%	-9%	-4
CNc1cc2c(cc1S(=O)(=O)Nc1ccc(C)c(C)c1)CCC(=O)N2	/	/	/	0%	/	/
Cc1[nH]c2ccccc2c1C1C(c2ccccc2)=NN=C(C(C)C)N1O (stereo not given)	45µM*	-2%	-9%	-6%	0%	-8
CCc1nnc(NS(=O)(=O)c2ccc(NC(=S)NC(=O)c3ccc(F)cc3)cc2)s1	18µM*	-5%	-3%	-11%	-3%	-4
CN(CC(=O)Nc1ccc(Cl)cc1)S(=O)(=O)c1ccc2c(c1)n(C)c(=O)c(=O)n2C	9%	-21%	10%	-2%	-4%	-4
N#Cc1nccnc1S(=O)(=O)c1cccs1	0.32µM*	-11%	9%[57.1 µM]	-1%	/	8
N#CC(C#N)=C1c2cc(S(=O)(=O)NCCO)ccc2-c2ccc(S(=O)(=O)NCCO)cc21	3.5µM*	-4%	2%	2%	0%	-1
CC(=O)Nc1sc2c(c1-c1ccco1)CCNC2	/	/	/	-20%	/	/
COc1cc(Cl)c(C)cc1NC(=O)CCc1nc2cccnc2n1-c1ccccc1	-17%	1%	-15%	-1%	/	/
O=[N+]([O-])c1ccc(/C=C2\CCC(C3=CCCC3)=C2N2CCOCC2)cc1	40µM*	-6%	-10%	2%	2%	-3
O=C(c1cccc(S(=O)(=O)Nc2ccc(F)cc2)c1)N1CCC1	11%	-1%	-8%	-9%	/	-6
COc1ccccc1NS(=O)(=O)c1cccc(C(=O)N/N=C/c2ccc3c(c2)OCCO3)c1	18%	-6%	21%	?	-2%	-19
Cc1ccc(-c2c(C)n3c4c(=O)n(C)c(=O)n(C)c4nc3n2-c2cccc(O)c2)cc1	13%	-4%	-6%	-2%	/	/
Nc1ccc(S(=O)(=O)N2CCN(S(=O)(=O)c3c(F)cccc3F)CC2)cc1	/	/	/	-2%	/	/
CCOC(=O)C(NC(=O)CC(C)C)(Nc1sc(C)c(CC)c1C#N)C(F)(F)F (stereo not given)	5%	-9%	4%	2%	1%	4
CC(C)Cc1ccc([C@@H](C)C(=O)NS(C)(=O)=O)cc1	/	7%	/	/	/	/
CCN1C(=O)c2ccccc2Sc2ccc(C(=O)NCCCN(CC(C)C)CC(C)C)cc21	2%[57.1 µM]	-4%	-12%[57.1 µM]	1%	/	2
O=C(CN1C(=O)c2cccc3cccc1c23)Nc1ccc2c(c1)OCO2	20%	3.5µM*	20%	15%	-5%	-2
O=C(NC1CCCCC1)C(c1cccnc1)N(C(=O)CCl)c1cccc(Cl)c1 (stereo not given)	6.3µM*	3%	-2%	2%	-3%	-1
CC(C)n1c(=S)[nH]c2scc(-c3cccs3)c2c1=O	?	18µM*	-8%	?	-2%	-16
